Hits are enriched below; roughly 1.4% of the tested compounds scored in any of these assays.
AmpC detergent: qHTS Inhibitors of AmpC Beta-Lactamase (assay with detergent). actives 0.041% (n = 370,000). AID 485294, 2010. AmpC hydrolysis of nitrocefin, absorbance 480 nm, 0.01% Triton. P00811. Potency, µM (top dose mostly 114 µM), without a hit: at the top dose activity change, negative = inhibition, actives largely listed as inhibitors;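 also: 0% = no-compound wells and -100% = no-enzyme wells; nearly all actives have a fitted effect of over 25% in size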
Target sequence (P00811 whole entry, looked up): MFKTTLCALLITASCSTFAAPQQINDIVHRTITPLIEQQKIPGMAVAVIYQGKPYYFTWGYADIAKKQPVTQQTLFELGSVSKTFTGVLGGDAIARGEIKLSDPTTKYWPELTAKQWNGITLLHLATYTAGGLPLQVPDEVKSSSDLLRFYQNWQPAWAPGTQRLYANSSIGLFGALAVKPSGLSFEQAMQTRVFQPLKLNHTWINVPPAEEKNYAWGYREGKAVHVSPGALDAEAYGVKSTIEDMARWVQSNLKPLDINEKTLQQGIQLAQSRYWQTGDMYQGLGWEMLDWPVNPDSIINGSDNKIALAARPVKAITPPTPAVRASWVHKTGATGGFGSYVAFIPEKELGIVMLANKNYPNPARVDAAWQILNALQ
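AmpC (5.3 nM in the dispensed reagent) in 20 mM phosphate pH 7.0 with 0.01% (detergent screen) or 0.0001% Triton X-100 was preincubated with compounds for 15 min at room temperature. Nitrocefin was then added from an 800 uM solution, and hydrolysis was followed at 480 nm.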
Vaccinia Venus: qHTS for Stage-Specific Inhibitors of Vaccinia Orthopoxvirus: Venus Reporter Primary qHTS; Vaccinia virus Venus reporter expression, fluorescence; Potency, µM (titrated, usually from 36.5 µM), for the others: at the highest dose activity change, negative = inhibition, hits mostly inhibitors; actives 0.46% (n = 330,000); AID 720580, 2013; calls by dose curve; tested in A549 cells; also: % is scaled to controls: 0 for no effect and ±100 for the full control effect; nearly all actives have a fitted effect of over 30% in size
AmpC no deterg: qHTS Inhibitors of AmpC Beta-Lactamase (assay without detergent); P00811; AmpC nitrocefin hydrolysis, absorbance 480 nm, 0.0001% Triton; Potency, µM (highest dose often 57.1 µM), without a hit: top-dose activity change, negative = inhibition, hits mostly inhibitors; actives 0.52% (n = 330,000); AID 485341, 2010;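 also: plate controls were no compound for no effect and no enzyme for full effect; nearly all actives have a fitted effect of over 20% in size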
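20 mM phosphate pH 7.0 + 0.01% (detergent screen) or 0.0001% Triton X-100; 5.3 nM AmpC reagent; cpd preinc 15 min RT; nitrocefin (800 uM stock) to start; A480 q20 s × 4 min; Activity was normalised to no-enzyme and no-compound control wells.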
SARS PLpro yeast: qHTS of Yeast-based Assay for SARS-CoV PLP. S. cerevisiae expressing SARS-CoV PLpro, growth rescue. Potency, µM (highest dose often 32.9 µM), for the others: at the top dose activity, positive = growth rescue, most hits filed as activators. actives 0.19% (n = 330,000). AID 485353, 2010; calls by dose curve; also: 0% is about no effect; nearly all actives have a fitted effect of over 55% in size
AMA1 RON2 block: qHTS for Inhibitors of AMA1-RON; Towards Development of Antimalarial Drug Lead: Primary Screen; Plasmodium falciparum AMA1 (3D7) - RON2 peptide interaction; AlphaScreen AMA1-biotinylated RON2 peptide binding; Potency, µM (highest dose often 58.2 µM), inactives show top-dose activity change, negative = inhibition, most hits filed as inhibitors; actives 0.2% (n = 360,000);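 also: 0% = vehicle wells and -100% = peptide control; nearly all actives have a fitted effect of over 45% in size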
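AMA1 (3D7) with his tag at 25 nM final met compounds first, then biotinylated RON2 peptide at 25 nM; detection used donor plus acceptor beads, 10 µg/mL apiece, read by AlphaScreen after 30 min at room temperature.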
Vaccinia mCherry: qHTS for Stage-Specific Inhibitors of Vaccinia Orthopoxvirus: mCherry Reporter Primary qHTS | Vaccinia virus mCherry reporter infection, fluorescence | Potency, µM (top dose mostly 36.5 µM), inactives show at the top dose activity change, negative = inhibition, usual class: inhibitors | actives 0.63% (n = 310,000) | AID 720579, 2013; calls by dose curve; tested in A549 cells; also: % is scaled to controls: 0 for no effect and ±100 for the full control effect; nearly all actives have a fitted effect of over 35% in size
The depositor's hits bear a star; i = inactive; ? = inconclusive; · = not tested or not shown; [ ] = another dose, or the depositor's remark. Unless noted, calls follow the shape of the dose curve; as a rule, active = well fitted curve in the direction sought with a large enough effect; inconclusive = small, poorly fitted or top-dose-only effect, or another doubt; inactive = no such curve, though single readings can be large; an effect the other way counts as inactive or inconclusive. Potency is read from the fitted curve at half-maximal effect.

SMILES	AmpC detergent	Vaccinia Venus	AmpC no deterg	SARS PLpro yeast	AMA1 RON2 block	Vaccinia mCherry
COc1cccc(NC(=O)CN2CC(c3ccccc3)CC2=O)c1 (stereo not drawn)	-11%	·	2%	?	-8%	·
Cc1ccnc(NC(c2ccccc2O)c2oc(CO)cc(=O)c2O)c1 (stereo not drawn)	1%	·	-14%	?	-3%	·
NC(=O)[C@@H]1CCCNc2c(I)cc([N+](=O)[O-])cc2C(=O)N[C@@H](CO)C(=O)N[C@@H](Cc2ccc(O)cc2)C(=O)N1	-6%	-5%	-23%	-8%	-1%	i
CCN(CC)CCOC(=O)c1ccc(NC(=O)c2nn(-c3ccc(C)cc3)c(=O)c3c2c2ccccc2n3C)cc1	-4%	5µM*	·	·	·	5.6µM*
COc1ccc(-c2nnc(SCC(=O)c3[nH]c(C)c(C(C)=O)c3C)o2)cc1	3%	-2%	-28%	-3%	7%	-4%
O=S(=O)(NN1CCOCC1)c1ccc(Br)cc1	4%	-5%	-15%	-3%	3%	i
O=C1C=C(Nc2ccccc2)c2ccccc2C1=O	?	7.9µM*	-27%	-2%	-2%	?
N#CC1=C(N)Oc2cc3ccccc3cc2C1c1cccnc1 (stereo not drawn)	1%	?	-14%	14%	-5%	?
CCOC(=O)/C(=C\c1ccc(Cl)cc1)c1nc2sc(C)c(C)c2c(=O)[nH]1	-4%	?	-27%	-76%	9%	?
COc1ccc(O)c(/C=N/NC(=S)Nc2cccc(S(=O)(=O)N(C)C)c2)c1	?	?	-40%	?	-36%	2µM*
O=C(/C=C/c1ccncc1)c1cc(Cl)ccc1O	1%	16%	-2%	-4%	-5%	-12%
Cc1ccc(CNc2ncnc3onc(C)c23)cc1	19%	-14%	·	·	·	-23%
O=C(CSc1nc(C2CC2)nc2ccccc12)N1c2ccccc2Sc2ccccc21	-2%	·	0.32µM*	-1%	1%	·
C[C@]12c3[nH]c4cc(-c5ccco5)ccc4c3CCN1C(=O)[C@@H](CC(=O)NCCCn1ccnc1)C[C@@H]2C(=O)N1CCCCC1	·	-11%	206%	-11%	?	?
COC(=O)C1=C(C)N(Cc2ccccc2)C(=NCCc2cccnc2)N[C@H]1c1ccc(Br)cc1	-14%	13µM*	110%	0%	7%	?
Cc1ccc(C(c2sc3nc(-c4ccco4)nn3c2O)N2CCN(Cc3ccccc3)CC2)cc1 (stereo not drawn)	8%	-12%	·	·	·	-14%
c1ccc(-c2nnnc3ccccc23)cc1	?	-14%	-34%	20%	15%	-3%
Cc1cc(O)c(C(=O)/C=C/c2ccc(C(C)C)cc2)c(=O)o1	-5%	·	13µM*	1%	78%	·
Cc1ncc2c(c1CNC(=O)c1cncs1)CCN(C(=O)c1cc(F)c(F)cc1F)C2	·	-25%	·	·	·	i
Cc1cccc(N=Nc2ccc(O)c3ncccc23)c1	-8%	?	-32%	·	?	14µM*
O=C(N/N=C/c1ccc(O)cc1O)/C(=C/c1ccccc1)CCO	-18%	?	-28%	?	86%	11µM*
C(C#CCCCCCCCCC[n+]1ccccc1)#CCCCCCCCCC[n+]1ccccc1	-7%	10µM*	199%	·	-16%	10µM*
O=C(Nc1ccc(F)cc1F)NC1CCN(S(=O)(=O)c2ccc(F)cc2)CC1	-8%	-30%	-33%	-1%	-3%	i
CCCn1c(CNc2ccc(Br)cc2)nc2ccccc21	-16%	?	-33%	-23%	22%	11µM*
NCC12CC3CC(C1)CC(c1ccc(Br)cc1)(C3)C2	-5%	22µM*	18%	-6%	-9%	?
COc1ccc(Nc2ccnc3ccccc23)cc1	-12%	-20%	-19%	2%	-3%	·
COc1ccc(-c2cc(N)n(S(=O)(=O)c3ccc(F)cc3)n2)cc1OC	-1%	?	-1%	11%	-2%	7.1µM*

Screening data: PubChem BioAssay, National Center for Advancing Translational Sciences (NCATS)
